Only a selection was taken, and hits are over-represented in it overall.
SARS PLP yeast: inhibitors of SARS-CoV papain-like protease in yeast; 330,000 compounds, 0.19% hits; S. cerevisiae expressing SARS-CoV PLpro, growth rescue; Potency, µM (top dose mostly 32.9 µM), usual class: activators; calls by dose curve; further: nearly all actives have a fitted effect of over 55% in size
Shiga inhibitor: Shiga toxin inhibition. Vero cells, Shiga toxin protein synthesis inhibition reporter. inhibition, % at 38.7 µM. 290,000 compounds, 9.2% hits; in the data active means inhibition mostly above about 28%, no sharp cut-off; inactive means mostly below about 43%
Tb PYK inh: blocks Trypanosoma brucei pyruvate kinase | TbPYK enzyme, Kinase-Glo Plus ATP luminescence, 45 min | Q57TT1 | 410,000 compounds, 0.12% hits | Potency, µM (series often up to 76.8 µM), actives largely listed as inhibitors; further: nearly all actives have a fitted effect of over 50% in size
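Luminescence from Kinase-Glo Plus, added after a 45-minute room-temperature reaction, served as the end-point read-out. The enzyme and substrate were preincubated with compound before ADP (130 uM final) initiated turnover. Concentration-effect curves came from normalized qHTS data.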
NS1 function inh: blocks influenza NS1 protein function. Potency, µM (top dose mostly 46.1 µM). 270,000 compounds, 0.4% hits; calls by dose curve; further: actives are rising curves; nearly all actives have a fitted effect of over 50% in size
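A cell-based growth assay was used: compounds that relieve NS1-induced slow growth of budding yeast raise OD600. Assay medium was yeast nitrogen base with ammonium sulphate and -URA supplement, pH 6.0, with 2% galactose.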
LmPK inh: blocks Leishmania mexicana pyruvate kinase activity. Q27686. purified LmPK, Kinase-Glo ATP luminescence, 1 h. Potency, µM (titrated, usually from 57.5 µM), most hits filed as inhibitors. 290,000 compounds, 0.37% hits
Target sequence (Q27686 whole entry, looked up): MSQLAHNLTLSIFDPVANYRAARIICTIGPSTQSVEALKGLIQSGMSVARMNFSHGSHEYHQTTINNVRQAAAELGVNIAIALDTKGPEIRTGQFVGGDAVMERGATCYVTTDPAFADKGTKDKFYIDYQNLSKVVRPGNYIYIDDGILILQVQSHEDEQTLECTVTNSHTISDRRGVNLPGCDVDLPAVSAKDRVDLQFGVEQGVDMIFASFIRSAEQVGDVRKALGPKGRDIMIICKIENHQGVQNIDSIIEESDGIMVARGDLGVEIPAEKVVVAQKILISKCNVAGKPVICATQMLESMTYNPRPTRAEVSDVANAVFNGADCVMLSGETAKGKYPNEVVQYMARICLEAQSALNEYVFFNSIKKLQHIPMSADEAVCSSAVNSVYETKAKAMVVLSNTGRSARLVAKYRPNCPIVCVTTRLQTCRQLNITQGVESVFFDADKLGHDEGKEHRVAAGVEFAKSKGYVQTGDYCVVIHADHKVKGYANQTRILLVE
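qHTS format; LmPK 0.1 nM; substrates PEP 0.5 mM and ADP 0.1 mM. One-hour room-temperature incubation, then coupled luciferase luminescence; 0.5 nM enzyme wells mark activation.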
Cycloheximide cs: counter-screen hit for Shiga toxin inhibitors, cycloheximide | cell reporter, cycloheximide protein synthesis inhibition counterscreen | max response, % | 300,000 compounds, 12% hits; in the data active means max response mostly above about 13%, no sharp cut-off; inactive means mostly below about 14%; further: read at 38.3 µM for the half of the compounds with a filed dose
Each line names hits and unclear results; the compound was inactive in the other large screens. Unless noted, the call rests on the fitted dose curve; in most records, active means well fitted curve in the direction sought with a large enough effect; inconclusive means small, poorly fitted or top-dose-only effect, or another doubt; inactive means no such curve, though single readings can be large; an effect the other way counts as inactive or inconclusive.

COc1ccc(-c2csc(NC(=O)CN3C(=O)CCC3=O)n2)c(OC)c1	none
Fc1cccc(Cl)c1/C=N/Nc1ccccn1	none (no result: NS1 function inh)
O=C(CN1C(=O)CCC1=O)Nc1nc(-c2cccs2)cs1	none
Nc1ccc(-c2nc3ccccc3s2)cn1	Shiga inhibitor 104
CC(=O)Nc1ccc(C(=O)OCc2ccccc2Br)cc1	Shiga inhibitor 58.5, Cycloheximide cs 27.1 (no result: NS1 function inh)
Cc1ccc(NC(=O)c2ccc3nsnc3c2)c(Cl)c1	Shiga inhibitor 105, Cycloheximide cs 58
CCOC(=O)C1CCC(CN(Cc2ccc(Cl)cc2)S(=O)(=O)c2ccc(Br)cc2)CC1 (configuration not stated)	none (no result: SARS PLP yeast, Shiga inhibitor, NS1 function inh, LmPK inh, Cycloheximide cs)
CCOC(=O)c1ccc(-n2c(-c3ccco3)nc3ccccc3c2=O)cc1	none
CN(C1CCCCC1)S(=O)(=O)c1ccc2c(c1)c(=O)c(C(=O)NCCc1ccccc1)cn2C	none (no result: SARS PLP yeast, Shiga inhibitor, NS1 function inh, LmPK inh, Cycloheximide cs)
Fc1ccc(-n2nnc(-c3cccnc3)n2)cc1	Shiga inhibitor 70, Cycloheximide cs 42
Cc1cc(C)c(C#N)c(SCc2nnc(-c3ccccc3)o2)n1	Shiga inhibitor 92, Cycloheximide cs 40
Cc1ccc(N/C(SCc2ccccc2C)=C(/C#N)C(=O)NCc2ccco2)cc1C	none
O=C(CSc1nnc2ccccn12)Nc1ccc2c(c1)OCO2	Cycloheximide cs 18 (no result: NS1 function inh)
CC(C)(C)c1ccc(NC(=O)c2ccsc2)cc1	Shiga inhibitor 45.1, Cycloheximide cs 28.2
COC(=O)[C@@H]1C[C@@]2(O)[C@@H](O)[C@@H](O)[C@@H](O)C[C@H]2N1CC(c1ccccc1)c1ccccc1	none
Cc1oc2c(C)c3oc(=O)c(CCC(=O)NCCCn4ccnc4)c(C)c3cc2c1C	none
COc1ccc(S(=O)(=O)NCC(c2ccc(F)cc2)N2CCN(C)CC2)cc1 (configuration not stated)	none (no result: Shiga inhibitor, NS1 function inh, LmPK inh, Cycloheximide cs)
COC(=O)c1ccc(N=NNc2ccc(C(=O)OC)cc2)cc1	SARS PLP yeast inconclusive, Shiga inhibitor 127, Cycloheximide cs 122
O=c1cc(-c2ccccc2)n2c(SCc3ccccc3Cl)nnc2[nH]1	none (no result: SARS PLP yeast, Shiga inhibitor, NS1 function inh, LmPK inh, Cycloheximide cs)
C=CCOc1ccc(C2NC(=S)NC3=C2CCc2ccccc23)cc1 (configuration not stated)	Cycloheximide cs 25
COC(=O)N1C(=O)[C@](CC(C)C)(c2ccccc2)N1C(=O)OC	Cycloheximide cs 15
C/C(=N/NS(=O)(=O)c1ccc(F)cc1)c1ccc(NC(=O)c2ccc(C)o2)cc1	Cycloheximide cs 35
Cc1ccc(C(=O)NCc2ccc3c(c2)OCO3)cc1	Cycloheximide cs 13
Cc1cccc(NC(=O)c2cc(-c3ccc4c(c3)OCCO4)on2)c1	none (no result: SARS PLP yeast, Shiga inhibitor, NS1 function inh, LmPK inh, Cycloheximide cs)
CC(C)(C)c1ccc(C(=O)Nc2ccc(Cl)cc2)cc1	Shiga inhibitor 100.6, Cycloheximide cs 42.8
COC(=O)c1ccc(NS(=O)(=O)N(C)C)cc1	none
N/C(=N\OC(=O)c1cccc(F)c1)c1cccc([N+](=O)[O-])c1	Shiga inhibitor 31, Cycloheximide cs 18
COc1ccc(NC(=O)CSc2nnc(C3CC3)n2-c2ccccc2)cc1	none
Cc1ccnc(N2C(=O)c3ccccc3C2Nc2cccc(C)c2C)c1 (configuration not stated)	Shiga inhibitor 28.4, Cycloheximide cs 14.7
Clc1ccc(OCC#CCN2CCCC2)cc1	Shiga inhibitor 61, Cycloheximide cs 23
Cc1cccc(NC(=O)Nc2ccc([N+](=O)[O-])cc2)n1	none (no result: NS1 function inh)
COc1ccc(-c2nc(C)c(CCNC(=O)c3cc(OC)c(OC)c(OC)c3)s2)cc1OC	none (no result: SARS PLP yeast, Shiga inhibitor, NS1 function inh, LmPK inh, Cycloheximide cs)
COc1cccc(CN2CC(C(=O)N3CCN(C(C)C)CC3)CCC2=O)c1 (configuration not stated)	none
CCOC(=O)NC1(Nc2ccc(Cl)cn2)Oc2ccccc2O1	Cycloheximide cs 8.1 (no result: Tb PYK inh)
Cc1ncoc1C(=O)N1CCCC(C(=O)c2cccc(OC(C)C)c2)C1 (configuration not stated)	none
Cc1ccc(S(=O)(=O)N2C[C@H]3C(=O)C[C@@H](c4ccccc4)N(S(=O)(=O)c4ccccc4C)[C@H]3C[C@H]2c2ccccc2)cc1	none (no result: SARS PLP yeast, Shiga inhibitor, NS1 function inh, LmPK inh, Cycloheximide cs)
CN(CCCCN1CCOCC1)Cc1nc(-c2ccc3c(c2)OCO3)no1	Cycloheximide cs 9.5
COc1ccc(CNC(=O)C2CSC(c3ccc(OC)cc3)N2C(C)=O)cc1 (configuration not stated)	none
O=C(CN1C(=O)S/C(=C\C=C\c2ccccc2)C1=O)Nc1cccc(O)c1	Shiga inhibitor 38, Cycloheximide cs 34
CCc1cc2cc(C(=O)N3CCN(c4ccccc4)CC3)sc2s1	none
C/C(=N/N1CCN(c2ccccn2)CC1)c1ccc([N+](=O)[O-])cc1	Shiga inhibitor 21, Cycloheximide cs 31
c1coc(C2Nc3ccccc3-c3nc4ccccc4n32)c1 (configuration not stated)	Shiga inhibitor 63, Cycloheximide cs 31
CC(C)N1CN=C(Nc2nc3ccccc3o2)NC1	Shiga inhibitor 37, Cycloheximide cs 37 (no result: NS1 function inh)
COCCNC(=O)c1cnn(-c2cccc(C)c2)c1-n1cccc1	none (no result: SARS PLP yeast, Shiga inhibitor, NS1 function inh, LmPK inh, Cycloheximide cs)
Cc1cc(C(=O)COC(=O)c2ccccc2O)c(C)n1CC1CCCO1 (configuration not stated)	none (no result: Shiga inhibitor, NS1 function inh, LmPK inh, Cycloheximide cs)
O=C(Nc1cccc(OC(F)(F)F)c1)C1Cc2c(-c3ccco3)ccnc2O1 (configuration not stated)	none (no result: SARS PLP yeast, Shiga inhibitor, NS1 function inh, LmPK inh, Cycloheximide cs)
CCNC(=S)Nc1ccc2cn[nH]c2c1	none
O=C(N=C1c2ccccc2CN1c1ccc(F)c(Cl)c1)c1cccnc1Cl	Shiga inhibitor 77, Cycloheximide cs 70 (no result: Tb PYK inh)
O=C1OC(c2ccc(Br)cc2)=N/C1=C\N1CCCCC1	Shiga inhibitor 66, Cycloheximide cs 23
O=c1c2ccccc2nc(-c2ccco2)n1Cc1ccccc1	Shiga inhibitor 130, LmPK inh inconclusive, Cycloheximide cs 57 (no result: SARS PLP yeast)
Cc1[nH]c2ccc(C(=O)N3CCN(c4ccccc4F)CC3)cc2c1C	none (no result: SARS PLP yeast, Shiga inhibitor, NS1 function inh, LmPK inh, Cycloheximide cs)
O=C(c1cc(COc2c(F)cccc2F)on1)N(Cc1ccccc1)CC1CC1	Cycloheximide cs 18
COC(=O)c1cc(-c2c(C)oc3cc(OC)ccc3c2=O)c(C)o1	none
Nc1nc(CSC(=S)N2CCN(c3ccccc3)CC2)nc(Nc2ccc(F)cc2)n1	none
CNc1nc2ccccc2n1CC(=O)c1ccccc1	Cycloheximide cs 21.7
Cn1cnc(S(=O)(=O)N2CCC(C(=O)Nc3ccc(F)cc3F)CC2)c1	none (no result: SARS PLP yeast, Shiga inhibitor, NS1 function inh, LmPK inh, Cycloheximide cs)
Fc1cccc(F)c1/C=N/Nc1ccccn1	Shiga inhibitor 95, Cycloheximide cs 50 (no result: NS1 function inh)
COc1cccc2sc(Nc3nnc(-c4cccs4)o3)nc12	Shiga inhibitor 73.8, Cycloheximide cs 21.5
CCc1ccc(NC(=O)CC(NCc2cccnc2)C(=O)O)cc1 (configuration not stated)	none (no result: SARS PLP yeast, Shiga inhibitor, NS1 function inh, LmPK inh, Cycloheximide cs)
Cn1ccc(C(=O)Nc2ccc3c(c2)OCCO3)n1	Shiga inhibitor 71, LmPK inh inconclusive, Cycloheximide cs 49
O=C(Cn1ncc(Cl)c(Cl)c1=O)N1CCOCC1	Shiga inhibitor 38, Cycloheximide cs 23 (no result: NS1 function inh)
